Where “and” joins values, the source holds several entries; their conditions need not be identical. Equal values may be shown once. In all, about 5,500 compounds went through this assay and about 2,000 (36%) were called active. About 18% were inconclusive and are not listed. Rule as the data show it: active = normalized growth mostly below about 0.91 (no sharp cut-off); inconclusive = no clear call, values can overlap the other calls; inactive = mostly above about 0.92. This is one part of the list.
Assay: chemical genetic growth profiling, strain panel (AID 1159580);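 also: tested at 20 µM; growth read once vehicle control cultures reached saturation at 30 °C; 1 = growth at the plate median or of vehicle wells; lower values mean less growth of the strain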
Conditions: S. cerevisiae deletion strains, growth OD

Measured: normalized growth

CCCC(C)C1(CC)C(=O)NC(=O)NC1=O (configuration not stated)
inactive: locus YAL013W, strain DEP1, stronger effect = lower value 1.01 | locus YAL021C, strain ccr4, stronger effect = lower value 0.996 | locus YAL026C, strain drs2, stronger effect = lower value 1 | locus YAL030W, strain snc1, stronger effect = lower value 1 | locus YBL061C, strain skt5, stronger effect = lower value 1 | locus YBR009C, strain hhf1, stronger effect = lower value 1.01 | locus YBR021W, strain FUR4, stronger effect = lower value 1 | locus YBR023C, strain chs3, stronger effect = lower value 1 | locus YBR171W, strain sec66, stronger effect = lower value 1 | locus YBR229C, strain ROT2, stronger effect = lower value 1.01 | locus YBR231C, strain swc5, stronger effect = lower value 0.994 | locus YBR279W, strain paf1, stronger effect = lower value 1 | locus YCL011C, strain gbp2, stronger effect = lower value 1 | locus YCL016C, strain dcc1, stronger effect = lower value 0.999 | locus YCL029C, strain bik1, stronger effect = lower value 1.03 | locus YCL061C, strain MRC1, stronger effect = lower value 1 | locus YCL069W, strain vba3, stronger effect = lower value 0.998 | locus YCR088W, strain abp1, stronger effect = lower value 0.996 | locus YDL005C, strain med2, stronger effect = lower value 0.992 | locus YDL035C, strain GPR1, stronger effect = lower value 1.03 | locus YDL040C, strain nat1, stronger effect = lower value 1 | locus YDL074C, strain BRE1, stronger effect = lower value 1.03 | locus YDL101C, strain DUN1, stronger effect = lower value 1.02 | locus YDL134C, strain PPH21, stronger effect = lower value 1.02 | locus YDL185W, strain tfp1, stronger effect = lower value 1.02 | locus YDL192W, strain arf1, stronger effect = lower value 1.02 | locus YDR001C, strain nth1, stronger effect = lower value 0.998 | locus YDR069C, strain doa4, stronger effect = lower value 1 | locus YDR101C, strain arx1, stronger effect = lower value 1.01 | locus YDR137W, strain rgp1, stronger effect = lower value 1.03 | locus YDR150W, strain NUM1, stronger effect = lower value 1.02 | locus YDR159W, strain sac3, stronger effect = lower value 0.995 | locus YDR162C, strain NBP2, stronger effect = lower value 1.03 | locus YDR195W, strain ref2 0.982 | locus YDR297W, strain sur2, stronger effect = lower value 1 | locus YDR318W, strain mcm21, stronger effect = lower value 1.03 | locus YDR334W, strain swr1, stronger effect = lower value 1.01 | locus YDR335W, strain msn5, stronger effect = lower value 1 | locus YDR388W, stronger effect = lower value 1.01 | locus YDR392W, strain spt3, stronger effect = lower value 1.02 | locus YDR502C, strain sam2, stronger effect = lower value 1.02 | locus YEL003W, strain gim4, stronger effect = lower value 1.01 | locus YEL037C, strain rad23, stronger effect = lower value 0.992 | locus YEL061C, strain CIN8 (second series), stronger effect = lower value 1 | locus YEL061C, strain CIN8, stronger effect = lower value 1.01 | locus YER015W, strain faa2, stronger effect = lower value 1 | locus YER016W, strain bim1, stronger effect = lower value 1.03 | locus YER110C, stronger effect = lower value 1.01 | locus YER111C, strain swi4, stronger effect = lower value 0.988 | locus YER155C, strain BEM2 (second series), stronger effect = lower value 0.999 | locus YER155C, strain BEM2, stronger effect = lower value 1.01 | locus YER167W, strain BCK2, stronger effect = lower value 1.03 | locus YFR010W, strain ubp6, stronger effect = lower value 1.01 | locus YGL078C, strain dbp3, stronger effect = lower value 1.01 | locus YGL086W, strain mad1, stronger effect = lower value 1.02 | locus YGL167C, strain pmr1, stronger effect = lower value 1 | locus YGL173C, strain kem1, stronger effect = lower value 0.993 | locus YGL227W, strain vid30, stronger effect = lower value 0.99 | locus YGL240W, strain doc1, stronger effect = lower value 0.989 | locus YGL248W, strain PDE1, stronger effect = lower value 1.01 | locus YGL253W, strain hxk2, stronger effect = lower value 1 | locus YGR078C, strain PAC10, stronger effect = lower value 1.02 | locus YGR135W, strain pre9, stronger effect = lower value 1 | locus YGR229C, strain SMI1, stronger effect = lower value 1.02 | locus YGR252W, strain gcn5, stronger effect = lower value 1.05 | locus YHR013C, strain ard1, stronger effect = lower value 0.978 | locus YHR027C, strain rpn1, stronger effect = lower value 1 | locus YHR030C, strain SLT2, stronger effect = lower value 1.01 and 0.987 | locus YHR079C, strain IRE1 (second series), stronger effect = lower value 1.02 | locus YHR079C, strain IRE1, stronger effect = lower value 0.979 | locus YHR094C, strain hxt1, stronger effect = lower value 1.01 | locus YHR129C, strain ARP1, stronger effect = lower value 1 | locus YHR142W, strain chs7, stronger effect = lower value 1 | locus YHR200W, strain rpn10, stronger effect = lower value 1.02 | locus YIL066C, strain RNR3, stronger effect = lower value 1.01 | locus YIL073C, strain SPO22, stronger effect = lower value 1.08 | locus YIL125W, strain kgd1, stronger effect = lower value 1.02 | locus YIR030C, strain dcg1, stronger effect = lower value 1.02 | locus YJL092W, strain hpr5, stronger effect = lower value 0.995 | locus YJL095W, strain BCK1 (second series), stronger effect = lower value 1 | locus YJL095W, strain BCK1, stronger effect = lower value 1.02 and 0.993 | locus YJL115W, strain asf1, stronger effect = lower value 0.999 | locus YJL129C, strain trk1, stronger effect = lower value 1.02 | locus YJL134W, strain LCB3, stronger effect = lower value 1.01 | locus YJL154C, strain vps35, stronger effect = lower value 1 | locus YJL164C, strain tpk1, stronger effect = lower value 1.01 | locus YJL166W, strain qcr8, stronger effect = lower value 1 | locus YJL168C, strain set2, stronger effect = lower value 1.03 | locus YJL187C, strain SWE1 (second series), stronger effect = lower value 1.01 | locus YJL187C, strain SWE1, stronger effect = lower value 0.999 | locus YJR043C, strain POL32, stronger effect = lower value 1.05 | locus YJR066W, strain TOR1, stronger effect = lower value 0.954
